Anthrax LF prot: Bacillus anthracis LF protease inhibitors, primary screen, biochemical, multiplex microsphere, MLPCN library; multiplex microsphere protease cleavage assay; inhibition, % at 10 µM; AID 588501, 2011; Lethal factor (Bacillus anthracis), P15917; hit rate 0.12% among 360,000
MazEF act: activators of E. coli MazEF toxin-antitoxin RNase, primary screen, biochemical, fluorescence, uHTS. Endoribonuclease toxin MazF (Escherichia coli (strain K12)), P0AE70. FAM/BHQ RNA-DNA oligo cleavage fluorescence, 5 h. activation, % at 20 µM. hit rate 0.32% among 350,000; in the data active = activation above about 50%
Target sequence (P0AE70 whole entry, looked up): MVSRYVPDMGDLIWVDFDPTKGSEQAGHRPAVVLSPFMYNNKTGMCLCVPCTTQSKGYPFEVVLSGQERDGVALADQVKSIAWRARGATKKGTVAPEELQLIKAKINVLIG
Bead autofluor: compound fluorescence in toxin protease inhibitor counterscreen. compound autofluorescence counterscreen, microsphere flow cytometry; active compounds read high. fluorescence intensity (test concentration not listed). hit rate 3.1% among 360,000. AID 624483; in the data active = fluorescence intensity above about 16000; inconclusive = no clear call, values can overlap the other calls
BoNT-A LC inh2: BoNT/A light chain protease inhibitors, primary screen, biochemical, flow cytometry, MLPCN library | Botulinum neurotoxin type A light chain protease (Clostridium botulinum A str. ATCC 3502) | multiplex microsphere protease substrate cleavage | inhibition, % at 10 µM | hit rate 0.17% among 360,000 | AID 588499, 2011
PfHsp40 rescue: rescue of yeast from PfHsp40 toxicity, primary screen, S. cerevisiae, ATP luminescence. S. cerevisiae expressing PfHsp40, growth rescue. growth rescue, % at 12.5 µM. hit rate 0.68% among 340,000. AID 504582, 2011; in the data active = growth rescue above about 28%, passing the limit was not always enough; inconclusive = no clear call, values can overlap the other calls;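 also: yeast W303a lacking pdr1 and pdr3 grown in galactose medium; growth measured after three days at 30 °C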
BoNT F protease: BoNT/F light chain protease inhibitors, primary screen, biochemical, flow cytometry, MLPCN library. Botulinum neurotoxin type F light chain protease (Clostridium botulinum). Multiplex microsphere protease cleavage assay. inhibition, % at 10 µM. hit rate 0.22% among 360,000. AID 588497, 2011; in the data active = inhibition above about 35%, passing the limit was not always enough; inconclusive = no clear call, values can overlap the other calls
Hits are given with their value; . = inactive; ? = inconclusive; / = no result shown; + = active, no number. The list is not random: actives were taken first. Their share in the collection is about 4.3%. Rule as the data show it, unless noted: active = inhibition above about 30%; inconclusive = no clear call, values can overlap the other calls; inactive = below that.

SMILES	Anthrax LF prot	MazEF act	Bead autofluor	BoNT-A LC inh2	PfHsp40 rescue	BoNT F protease
COc1ccc(N2C(=O)CS/C2=N\C(=S)Nc2ccccc2)cc1	.	.	.	.	.	?
COc1cccc2cc(C(=O)CC3(O)C(=O)N(Cc4ccccc4)c4ccccc43)c(=O)oc12 (stereo unspecified)	.	.	20419	.	.	.
Cc1ccccc1-c1nc(CN2CCC(C(=O)NCc3cccs3)CC2)c(C)o1	.	.	.	.	.	.
CC1C/C(=N\NC(=S)NCc2ccccc2)CC(C)(C)C1 (stereo unspecified)	.	.	22911	?	.	.
COC(=O)c1ccccc1NC(=S)NC(=O)CC(C)C	.	.	22351	.	.	.
CCOC(=O)Cc1c(C)nc2c(-c3ccccc3)c(C)nn2c1C	.	.	.	.	.	.
C=CCn1c(Cc2csc(N)n2)nnc1SCC(=O)OCC	.	.	22718	.	.	.
COc1ccc(-c2sc3ccccc3c2/C=C/c2ccc(OC)c(OC)c2)cc1	.	.	.	.	.	.
N[C@@H](Cc1ccccc1)C(=O)N1CCC(C(=O)NCC(=O)NCC(=O)O)CC1	.	.	.	.	.	?
CCOC(=O)COc1ccccc1/C=C\[N+](=O)[O-]	.	.	.	.	71	.
COc1nc(C#N)nc(N(C)C)n1	.	.	20512	.	.	.
CC1CCCN(C(=O)CN(C)S(=O)(=O)c2cccc3nsnc23)C1 (stereo unspecified)	.	.	.	.	.	.
CSc1ncc(C(=O)Nc2ccccc2C)c(C)n1	.	.	.	.	.	.
Cc1cccc(Sc2c([N+](=O)[O-])ncn2C)c1	.	.	23323	.	.	.
COc1cc(C2=NOC(C(=O)N3CCN(c4ccc(F)cc4)CC3)C2)cc(OC)c1OC (stereo unspecified)	.	.	17355	.	.	.
CCCCn1c(SCC(=O)NC(=O)Cc2ccccc2)nc2ccccc2c1=O	.	.	.	.	.	.
CCOC(=O)Cn1c(=O)oc2cc(S(=O)(=O)NCCc3ccc(OCC)c(OCC)c3)ccc21	.	.	22861	?	.	.
COc1cccc(OCCOc2c(OC)cccc2OC)c1	.	.	.	.	.	37
O=C(CCS(=O)(=O)Cc1ccc(Cl)cc1)NCCCN1CCOCC1	.	.	23981	.	.	.
C=CCNc1nnc(SC2CC(=O)N(c3ccc(OC)cc3)C2=O)s1 (stereo unspecified)	.	.	17184	.	?	.
CCN(CC)c1ccc(/C=C/C(=O)C2C(=O)C=C(C)OC2=O)cc1 (stereo unspecified)	73	.	66487	70	.	154
COc1ccc(NCC(=O)Nc2ccc(Br)cc2F)c(OC)c1	.	.	.	.	.	.
CC1CCN(CC(=O)Nc2ccc(S(=O)(=O)N3CCC(C)CC3)cc2)CC1	.	.	.	.	.	.
CC1CCCN(C(=O)C(=O)c2cn(CC(=O)N3CCCCCC3)c3ccccc23)C1 (stereo unspecified)	.	.	.	34.6	.	.
CCOC(=O)c1cnn(-c2cc(C)nc3c(-c4ccccc4)cnn23)c1N	.	.	.	.	.	.
SMILES	Anthrax LF prot	MazEF act	Bead autofluor	BoNT-A LC inh2	PfHsp40 rescue	BoNT F protease
O=c1c2cc(N3CCOCC3)ccc2[nH]c(=S)n1Cc1ccc(Cl)cc1	.	.	16514	.	.	.
COc1ccc(C(CNC(=O)c2cc(C)oc2C)N2CCOCC2)cc1 (stereo unspecified)	.	.	16136	.	.	.
O=C(O)c1ccc(N=Cc2c(O)ccc3ccccc23)cc1	.	.	.	.	.	.
O=C(/C=C\c1ccc(-c2ccccc2)o1)c1ccccc1	.	.	.	66	.	.
Clc1ccc2nc(-c3ccccc3)c(CN3CCOCC3)n2c1	.	.	23584	.	.	.
COc1ccc(C(=O)N(c2c(C)cccc2C)C(COC(C)=O)COC(C)=O)cc1	.	/	.	.	/	.
CCN(CC)C(=O)CN(C#N)c1nc(OC)nc(N(C)C)n1	.	.	.	.	.	.
O=C(OCCCN1CCCC1)C1(c2ccccc2)CCCC1	.	.	24071	?	.	.
CCCOc1ccc(NC(=O)C2CC(=O)N3CCCN=C3S2)cc1 (stereo unspecified)	.	.	23005	.	.	.
CCOC(=O)C1CCN(c2c(NCc3ccc(C(=O)N(C)Cc4ccccc4)cc3)c(=O)c2=O)CC1	.	.	.	.	.	.
Cc1ccc(-c2nnn(Cc3nc(N)nc(N4CCOCC4)n3)n2)cc1	.	.	23278	.	.	.
Cc1[nH]c2ccccc2c(=O)c1CN1CCCCCC1	.	.	.	.	/	.
O=[n+]1c2c(n([O-])c3cc(Br)ccc31)CCCC2	.	.	.	.	.	.
Cc1c(/C=N/NC(=O)c2cccs2)c2ccccc2n1Cc1ccccc1Cl	.	.	.	.	.	.
CSc1ccc(NC(=O)CC(C)=O)cc1	.	.	22536	.	.	.
O=C(O)CCn1cc(C(=O)O)c(-c2ccccc2)n1	.	.	.	.	.	.
CSc1ccc(/C=N/NC(=O)c2cccs2)cc1	?	.	.	.	.	45
Cc1cccc(-n2ncc(C(=O)NC3CCCC3)c2C2CCN(C(=O)OC(C)(C)C)CC2)c1	.	.	.	.	.	.
Cc1nc(C(=O)Nc2cc(Cl)ccc2Cl)nn1-c1cc(OC(C)C)c(Cl)cc1Cl	.	.	24341	.	.	.
O=C(Nc1cccc(Cl)c1Cl)C1CCCC1	.	.	.	.	.	.
Cc1nc(Oc2ccccc2)c2oc3ccccc3c2n1	.	.	.	.	.	.
COC(=O)c1cc(C(=O)OCC(=O)N2CCCCC2)cc([N+](=O)[O-])c1	.	.	.	.	.	.
CC1(C)C/C(=N\O)c2cc3c(nc2C1)CCCC3	.	.	23918	.	.	.
O=c1[nH]c(=O)n(Cc2ccco2)c2c1C(C(F)(F)F)(C(F)(F)F)N=C(CCC1CCCCC1)N2	.	.	?	.	.	.
O=C(NC1CCCCC1)N1CCN(C2CCCCC2)CC1	.	.	23605	.	.	.
CCc1ccc(-c2nc(CN3CCC(C(=O)NCc4ccccc4OC)CC3)c(C)o2)cc1	.	.	25156	?	.	.
Cc1ccc(CNC(=O)c2nccnc2C(=O)O)cc1	.	.	.	.	.	.

Bioassay records from PubChem BioAssay.
